Unmarked numbers belong to inactive results. Active and inactive are the calls of the source.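 The calls were made as follows, unless noted: active = normalized viability below 100% at a tested concentration; inactive = the rest.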
How the values were obtained:
[1] = drug combination growth inhibition, ovarian cancer – cell-based, oncology-focused library, rucaparib conditional, profiling panel (AID 1508598); conditions: patient-derived ovarian cancer cells, CellTiter-Glo viability, 144 h, stronger effect = lower value
[2] = target: Mitogen-activated protein kinase 7 (Homo sapiens) (UniProt Q13164); experiment: Gal4-ERK5 driven luciferase induction – cell-based, HTS, primary screen (AID 1508626;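 active = luciferase signal above three times the same-plate solvent-only control wells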;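 also: luciferase driven by Gal4-ERK5 fusion binding five Gal4 sites before minimal TATA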); conditions: HeLa Gal4-ERK5 transactivation, 18 h, at 5 µM, stronger effect = higher value
Mitogen-activated protein kinase 7 (Homo sapiens), sequence (Q13164 whole entry, looked up, the tested form may be a part): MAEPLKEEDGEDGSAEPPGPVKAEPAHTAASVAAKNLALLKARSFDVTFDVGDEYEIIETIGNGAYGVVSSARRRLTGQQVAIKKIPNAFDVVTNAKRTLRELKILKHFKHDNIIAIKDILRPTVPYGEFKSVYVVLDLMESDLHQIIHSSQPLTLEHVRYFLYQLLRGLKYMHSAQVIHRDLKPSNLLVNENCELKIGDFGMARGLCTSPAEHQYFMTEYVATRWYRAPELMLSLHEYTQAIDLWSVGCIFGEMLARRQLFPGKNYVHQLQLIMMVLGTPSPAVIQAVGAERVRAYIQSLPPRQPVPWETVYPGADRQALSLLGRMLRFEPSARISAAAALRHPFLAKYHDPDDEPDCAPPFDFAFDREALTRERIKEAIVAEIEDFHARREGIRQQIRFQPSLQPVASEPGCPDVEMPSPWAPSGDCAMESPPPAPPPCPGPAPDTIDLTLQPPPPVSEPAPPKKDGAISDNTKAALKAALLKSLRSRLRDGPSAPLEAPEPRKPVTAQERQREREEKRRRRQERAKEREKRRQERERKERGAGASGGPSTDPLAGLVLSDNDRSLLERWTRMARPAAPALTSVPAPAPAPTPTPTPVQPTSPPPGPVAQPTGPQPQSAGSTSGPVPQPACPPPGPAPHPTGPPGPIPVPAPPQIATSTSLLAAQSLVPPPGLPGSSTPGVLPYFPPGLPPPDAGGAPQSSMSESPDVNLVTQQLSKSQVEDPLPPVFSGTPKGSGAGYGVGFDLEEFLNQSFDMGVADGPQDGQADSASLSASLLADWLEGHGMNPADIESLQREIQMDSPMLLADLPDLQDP

[3] = at 0.000305 µM, OCI-C5x cells, with rucaparib 10 µM, 100% = cells with rucaparib alone
[4] = at 0.000305 µM, OCI-C5x cells, without rucaparib
[5] = at 0.000305 µM, OCI-P5x cells, with rucaparib 20 µM, 100% = cells with rucaparib alone
[6] = at 0.000305 µM, OCI-P5x cells, without rucaparib
[7] = at 0.00122 µM, OCI-C5x cells, with rucaparib 10 µM, 100% = cells with rucaparib alone
[8] = at 0.00122 µM, OCI-C5x cells, without rucaparib
[9] = at 0.00122 µM, OCI-P5x cells, with rucaparib 20 µM, 100% = cells with rucaparib alone
[10] = at 0.00122 µM, OCI-P5x cells, without rucaparib
[11] = at 0.00488 µM, OCI-C5x cells, with rucaparib 10 µM, 100% = cells with rucaparib alone
[12] = at 0.00488 µM, OCI-C5x cells, without rucaparib
[13] = at 0.00488 µM, OCI-P5x cells, with rucaparib 20 µM, 100% = cells with rucaparib alone
[14] = at 0.00488 µM, OCI-P5x cells, without rucaparib
[15] = at 0.0195 µM, OCI-C5x cells, with rucaparib 10 µM, 100% = cells with rucaparib alone
[16] = at 0.0195 µM, OCI-C5x cells, without rucaparib
[17] = at 0.0195 µM, OCI-P5x cells, with rucaparib 20 µM, 100% = cells with rucaparib alone
[18] = at 0.0195 µM, OCI-P5x cells, without rucaparib
[19] = at 0.0781 µM, OCI-C5x cells, with rucaparib 10 µM, 100% = cells with rucaparib alone
[20] = at 0.0781 µM, OCI-C5x cells, without rucaparib
[21] = at 0.0781 µM, OCI-P5x cells, with rucaparib 20 µM, 100% = cells with rucaparib alone
[22] = at 0.0781 µM, OCI-P5x cells, without rucaparib
[23] = at 0.313 µM, OCI-C5x cells, with rucaparib 10 µM, 100% = cells with rucaparib alone
[24] = at 0.313 µM, OCI-C5x cells, without rucaparib
[25] = at 0.313 µM, OCI-P5x cells, with rucaparib 20 µM, 100% = cells with rucaparib alone
[26] = at 0.313 µM, OCI-P5x cells, without rucaparib
[27] = at 1.25 µM, OCI-C5x cells, with rucaparib 10 µM, 100% = cells with rucaparib alone
[28] = at 1.25 µM, OCI-C5x cells, without rucaparib
[29] = at 1.25 µM, OCI-P5x cells, with rucaparib 20 µM, 100% = cells with rucaparib alone
[30] = at 1.25 µM, OCI-P5x cells, without rucaparib
[31] = at 5 µM, OCI-C5x cells, with rucaparib 10 µM, 100% = cells with rucaparib alone
[32] = at 5 µM, OCI-C5x cells, without rucaparib
[33] = at 5 µM, OCI-P5x cells, with rucaparib 20 µM, 100% = cells with rucaparib alone
[34] = at 5 µM, OCI-P5x cells, without rucaparib

For `CC(=O)O[C@@]1(C(C)=O)CC[C@H]2[C@@H]3C[C@H](C)C4=CC(=O)CC[C@]4(C)[C@@H]3CC[C@@]21C`, the viability [1, 3] was 108%, the viability [1, 4] was 122% and the viability [1, 5] was 94.9% (active). It also gave a viability [1, 6] of 101%, a viability [1, 7] of 113% and a viability [1, 8] of 120%. It also gave a viability [1, 9] of 101%, a viability [1, 10] of 103% and a viability [1, 11] of 122%. It also gave a viability [1, 12] of 119%, a viability [1, 13] of 103% and a viability [1, 14] of 107%. The viability [1, 15] was 114%, the viability [1, 16] was 118% and the viability [1, 17] was 104%. For the same compound, the viability [1, 18] was 113%, the viability [1, 19] was 106% and the viability [1, 20] was 114%. The viability [1, 21] was 94% (active), the viability [1, 22] was 111% and the viability [1, 23] was 122%. The viability [1, 24] was 118%, the viability [1, 25] was 102% and the viability [1, 26] was 110%. The viability [1, 27] was 107%, the viability [1, 28] was 120% and the viability [1, 29] was 106%. For the same compound, the viability [1, 30] was 111%, the viability [1, 31] was 105% and the viability [1, 32] was 121%. The viability [1, 33] was 92.5% (active) and the viability [1, 34] was 105%.
With `COc1cc([C@H]2c3cc4c(cc3[C@@H](O[C@@H]3O[C@@H]5CO[C@@H](C)O[C@H]5[C@H](O)[C@@H]3O)[C@H]3COC(=O)[C@H]23)OCO4)cc(OC)c1O` the viability [1, 3] was 115%, the viability [1, 4] was 108% and the viability [1, 5] was 99.3% (active). The viability [1, 6] was 97.3% (active), the viability [1, 7] was 108% and the viability [1, 8] was 103%. The viability [1, 9] was 96.5% (active), the viability [1, 10] was 90.8% (active) and the viability [1, 11] was 123%. It also gave a viability [1, 12] of 100%, a viability [1, 13] of 101% and a viability [1, 14] of 101%. For the same compound, the viability [1, 15] was 112%, the viability [1, 16] was 103% and the viability [1, 17] was 98.6% (active). The viability [1, 18] was 97.4% (active), the viability [1, 19] was 106% and the viability [1, 20] was 95.6% (active). The viability [1, 21] was 99.3% (active), the viability [1, 22] was 98.6% (active) and the viability [1, 23] was 75.1% (active). For the same compound, the viability [1, 24] was 64.7% (active), the viability [1, 25] was 99.1% (active) and the viability [1, 26] was 82% (active). The viability [1, 27] was 72% (active), the viability [1, 28] was 61.6% (active) and the viability [1, 29] was 79.8% (active). For the same compound, the viability [1, 30] was 42.6% (active), the viability [1, 31] was 38.1% (active) and the viability [1, 32] was 29.3% (active). For the same compound, the viability [1, 33] was 55.2% (active) and the viability [1, 34] was 26.7% (active).
In the case of `CC(C)(C(=O)NCC(F)(F)C(F)(F)F)C(=O)N[C@H]1C(=O)Nc2ccccc2-c2ccccc21`, the viability [1, 3] is reported as 111%, the viability [1, 4] is reported as 114% and the viability [1, 5] is reported as 103%. The viability [1, 6] was 105%, the viability [1, 7] was 106% and the viability [1, 8] was 111%. For the same compound, the viability [1, 9] was 103%, the viability [1, 10] was 104% and the viability [1, 11] was 114%. For the same compound, the viability [1, 12] was 117%, the viability [1, 13] was 99.5% (active) and the viability [1, 14] was 94.4% (active). The viability [1, 15] was 110%, the viability [1, 16] was 117% and the viability [1, 17] was 85.5% (active). For the same compound, the viability [1, 18] was 90.2% (active), the viability [1, 19] was 119% and the viability [1, 20] was 119%. The viability [1, 21] was 92% (active), the viability [1, 22] was 91.6% (active) and the viability [1, 23] was 116%. The viability [1, 24] was 107%, the viability [1, 25] was 85.7% (active) and the viability [1, 26] was 85.2% (active). The viability [1, 27] was 114%, the viability [1, 28] was 113% and the viability [1, 29] was 82.5% (active). The viability [1, 30] was 82% (active), the viability [1, 31] was 117% and the viability [1, 32] was 108%. The viability [1, 33] was 72% (active) and the viability [1, 34] was 76.9% (active).
For `CC(=O)OCC(=O)[C@@]1(O)[C@@H](C)C[C@H]2[C@@H]3CCC4=CC(=O)C=C[C@]4(C)[C@@]3(F)[C@@H](O)C[C@@]21C`, the luciferase signal [2] was 132 AU.
`O=C(O)C1=C(CSc2nnnn2CS(=O)(=O)O)CS[C@@H]2[C@H](NC(=O)[C@H](O)c3ccccc3)C(=O)N12` gave a luciferase signal [2] of 84 AU.
Work on `CC(=O)O[C@@](C)(CCC=C(C)C)C1CC=C(C)CC1` (some centres undefined) yielded a luciferase signal [2] of 72 AU.

Source: PubChem BioAssay
